Bioassay records (PubChem BioAssay)
Pf growth 48h – P. falciparum growth inhibition at 48 hours (one generation); Potency, µM (highest dose often 28.7 µM), for the others: at the top dose activity change, negative = inhibition, actives largely listed as inhibitors; hit rate 5.9% among 310,000; AID 504832; P. falciparum luciferase growth in erythrocytes, 48 h; also: potency is read from the fitted curve at half-maximal effect
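Firefly luciferase activity from engineered P. falciparum reports growth; inhibitors lower the luminescent signal. Cultures contained 2% hematocrit erythrocytes at 0.1% final parasitemia.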
HCV inh – blocks hepatitis C virus. Potency, µM (highest dose often 41.8 µM), without a hit: top-dose activity change, negative = inhibition, hits mostly inhibitors. hit rate 3.4% among 340,000. Huh7.5.1 HCVcc-Cre infection, luciferase reporter, 44 h; also: potency is read from the fitted curve at half-maximal effect
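Seed cells (1,000/well) for 4 h; treat with compound and infect with HCVcc-Cre, moi about 0.5. Incubate 44 h, then detect luciferase activity.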
Pf growth 96h – P. falciparum growth inhibition at 96 hour, primary screen for plastid delayed-death inhibitors. P. falciparum luciferase reporter growth, 96 h. Potency, µM (top dose mostly 28.7 µM), for inactives: at the top dose activity change, negative = inhibition, actives largely listed as inhibitors. hit rate 6.9% among 320,000. AID 504834; also: potency is read from the fitted curve at half-maximal effect
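Two parasite generations (96 h, 37 C, 5% CO2) of compound exposure in infected erythrocytes (0.05% parasitemia, 2% hematocrit). Luciferase-reporter P. falciparum; decreased luminescence indicates inhibited growth, aimed at apicoplast-acting delayed death.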
HCMV inh – human cytomegalovirus inhibition; HFF cells, HCMV-luciferase reporter, 72 h; hits give low values; activity change, negative = inhibition, % at 57.5 µM; hit rate 4.5% among 410,000; AID 1259415; in the data active = activity change below about -60%; inconclusive = no clear call, values can overlap the other calls; inactive = above about -39%
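Screen run at 2 compound doses on HFFs infected with reporter HCMV, MOI 1 PFU/cell. Luciferase activity from cell lysates at 72 h post infection gave inhibition relative to buffer-only and Salinomycin wells.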
Starred values were filed as active, the others as inactive; i = inactive; ? = inconclusive; . = no result shown; ! = a repeat was not active. Compounds with a hit are over-represented: about 13% of the library has one in this group of screens. Unless noted, calls follow the shape of the dose curve; as a rule, active = well fitted inhibition curve with a large enough effect; inconclusive = small, poorly fitted or top-dose-only effect, or another doubt; inactive = no such curve, though single readings can be large or run the other way. % is scaled to controls: 0 for no effect and ±100 for the full control effect.

SMILES	Pf growth 48h	HCV inh	Pf growth 96h	HCMV inh
COc1cccc(OC)c1C(=O)NNC(=O)c1cccc(COc2ccc3c(c2)CCC3)c1	2.3µM*	?	i	101
CN(C(=O)COC(=O)Cn1cnc2ccccc21)C1CCCCC1	.	7%	.	-94*
CC1(c2ccccc2)CC(C)(C)N(C(=O)C2CCCO2)c2ccccc21 (centres undefined)	.	?	2.3µM*	-28
CCCCc1c(-c2ccccc2)ncn1CCc1ccccc1OC	.	.	.	-75*
Cc1c(NC(=O)Cc2ccc(Cl)cc2)cccc1-c1nc2cccnc2s1	.	.	.	-9
COc1ccc(C(CCN2CCN(c3ccccc3)CC2)c2c(O)cc(OC)cc2OC)cc1 (centres undefined)	1µM*	-23%	0.47µM*	62
O=C(O)c1cccc(NC2=C(n3nnc4ccccc43)C(=O)c3ccccc3C2=O)c1	5.2µM*	12%	1.9µM*	-39
COc1ccc(CN2CCC(CO)(Cc3ccccc3C(F)(F)F)CC2)c(F)c1	4.7µM*	?	?	45
Cc1ccc(NC(=O)Cn2cc(C(=O)C3CCCCC3)c3ccccc32)cc1	.	.	.	11
O=C(O)c1ccccc1N/N=C/C1=C(N2CCOCC2)C(=C\c2ccccc2)/CC1	10µM*	8%	?	0
O=C(NCC(c1cccnc1)N1CCc2ccccc21)C(=O)Nc1ccccc1F (centres undefined)	.	.	.	7
O=S(=O)(NCC(c1ccco1)S(=O)(=O)c1ccccc1)c1cc(F)ccc1F (centres undefined)	.	.	.	-69*
Cc1cc(NCCCN2CCOCC2)n2nc(C)c(-c3ccc(F)cc3)c2n1	7.4µM*	?	-13%	-2
COc1ccccc1C1C(C(N)=O)=C(C)Nc2nc(-c3ccccc3Cl)nn21 (centres undefined)	.	13%	?	-9
COc1ccc(-n2c(C)cc(-c3csc(NC(=O)c4ccc(S(=O)(=O)N(C)C)cc4)n3)c2C)cc1	?	?	12µM*	-12
COc1ccc(NC(=S)N(CCCN2CCOCC2)Cc2ccco2)cc1	-16%	5%	21%	18
CC1=CC(C)(C)Nc2ccc(C)cc21	?	12%	?	-4
Cc1ccc(C(=O)NC2CCc3ccccc3C2=O)cc1 (centres undefined)	i	-9%	462%	75
COCCCn1c(=O)c2sccc2n2c(CCCC(=O)Nc3ccc(F)c(F)c3)nnc12	.	.	.	-8
CCOC(=O)C1(Cc2cccc(OC)c2)CCN(Cc2cccc3cnccc23)CC1	3.7µM*	?	?	-24
COc1ccc(OC)c(N2C(=O)CC(Cc3cc(C)cc(C)c3)C2=O)c1 (centres undefined)	-6%	3.5µM*	?	23
CCOc1ccc(CN(C(=O)c2cc(=O)c3cc(Cl)ccc3o2)C2CCS(=O)(=O)C2)cc1 (centres undefined)	.	.	.	25
Cc1ccc(-n2ncc3c(=O)n(-c4cccc(C)c4)c(=O)[nH]c32)cc1	.	.	.	13
O=c1c2c3c(sc2n(Cc2cc(=O)n4ccccc4n2)c(=O)n1-c1ccccc1)CCC3	.	.	.	11
Cc1noc(N)c1C(=O)Nc1ccc(F)c(Cl)c1	2.3µM*	-3%	81%	-11
SMILES	Pf growth 48h	HCV inh	Pf growth 96h	HCMV inh
CC(=O)c1cccc(-n2nnnc2SCC(=O)Nc2ccccc2N2CCCCC2)c1	?	14µM*	53%	-28
CCc1nn2c(=O)cc(COC(=O)c3ccccc3NC(=O)C3CCCCC3)nc2s1	.	.	.	-24
COc1ccc(N2CCN(C(=O)CCCSc3nc4ccccc4[nH]3)CC2)cc1	.	?	9.3µM*	-19
COc1ccc(CNC(=O)Cc2c(C)c3cc4c(C)coc4cc3oc2=O)cc1OC	.	.	.	-37
COc1ccc(NC(=O)c2oc3ccccc3c2NC(=O)C2CC2)cc1	?	-26%	10%	-23
CCc1nc2ccccc2c(C(=O)NCc2ccccc2)c1C	?	-15%	?	-68*
C/C(=N\Nc1ccc(F)cc1F)c1ccc(F)cc1	10%	.	21%	.
Cc1sc2nc(SCCN(C)C)n(-c3ccccc3)c(=O)c2c1-c1ccc(F)cc1	10µM*	7.1µM*	?	?
Cc1ccccc1-n1c(/C=C/c2c(C)n(C)c3ccccc23)nc2ccccc2c1=O	.	.	.	-19
CCC(C)NC(=O)c1ccccc1-c1ccccc1C(=O)NC(C)CC (centres undefined)	-29%	26%	21%	27
Cn1cncc1C#Cc1c(C=O)n(C)c2ccccc12	12µM*	?	?	-3
COc1ccc(N2CCN(C(=O)c3cc4cc5ccc(Cl)cc5nc4o3)CC2)cc1	.	.	.	11
O=C(CSc1nc2ccc(Cl)cc2[nH]1)c1ccc2c(c1)OCO2	12µM*	9%	13µM*	-36
Cc1cccc(CCNC(=O)c2cc3c(s2)-c2c(C)cccc2OC3)c1	.	.	.	-20
CC(C)COc1ccc(C(=O)N(Cc2ccc(N(C)C)cc2)Cc2ccco2)cc1	.	.	.	-35
O=C(CSc1nnc(C2COc3ccccc3O2)o1)Nc1nccs1 (centres undefined)	1%	-2%	1.3µM*	.
COc1ccc(NC(=O)NCCCN2CCC(Cc3ccccc3)CC2)cc1	-25%	?	?	-26
COc1ccc(CNn2c(-c3cccs3)nc3ccccc3c2=O)cc1OC	-25%	?	7%	-70*
Cc1cc(=O)c2cc(C(=O)Nc3ccc(C)c(C)c3)ccc2[nH]1	.	.	.	-7
CCOc1ccc(-c2nc(SCC(=O)NCCOC)c(-c3ccc(OC)c(OC)c3)[nH]2)cc1	.	.	.	-4
O=C(NCc1ccc(Cl)cc1)c1cccnc1	-2%	-11%	-16%	1
CC(CNC(=O)c1csc2c1CCCCC2)c1ccccc1 (centres undefined)	.	.	.	27
CCOP(=O)(NC12CC3CC(CC(C3)C1)C2)NC12CC3CC(CC(C3)C1)C2	3.7µM*	26%	2.9µM*	5
O=C(Nc1ccc(Cl)cc1)N1CCN(c2ccc3nnc(-c4ccccc4)n3n2)CC1	.	.	.	-81*
Cc1onc(-c2ccccc2)c1C(=O)OCC(=O)Nc1cccc(Cl)c1	12µM*	?	?	?
COc1ccccc1N1CCN(C(=O)c2c(-c3c(F)cccc3Cl)noc2C)CC1	?	-27%	12µM*	-21
COc1cc(NS(=O)(=O)c2cnc(N)nc2)cc(OC)c1	.	.	.	-12
Cn1c(=O)c2c(nc(NCc3cccnc3)n2Cc2ccc(Cl)cc2)n(C)c1=O	.	-9%	?	158
CCOC(=O)c1ccccc1NC1c2ccccc2C(=O)N1C1CCN(C(=O)OCC)CC1 (centres undefined)	1.7µM*	?	?	-14
